Experiments:
Conditions in all cases: Compound Concentration (nM):1000
GRK1 = system: GRK1
GRK2 = system: T1, GRK2
T1 construct: gene ADRBK1

GRK3 = system: T2, GRK3
T2 construct: gene ADRBK2

GRK4 = system: GRK4
GRK7 = system: GRK7
GSK3A = system: GSK3A
GSK3B = system: GSK3B
HASPIN = system: T3, HASPIN
T3 construct: gene GSG2

HCK = system: HCK
HIPK1 = system: HIPK1
HIPK2 = system: HIPK2
HIPK3 = system: HIPK3
HIPK4 = system: HIPK4
HPK1 = system: T4, HPK1
T4 construct: gene MAP4K1

HUNK = system: HUNK
ICK = system: ICK
IGF1R = system: IGF1R
IKK-alpha = system: T5, IKK-alpha
T5 construct: gene CHUK

IKK-beta = system: T6, IKK-beta
T6 construct: gene IKBKB

IKK-epsilon = system: T7, IKK-epsilon
T7 construct: gene IKBKE
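Also: KINOMEscan scanMAX binding as percent activity remaining versus control; lower means stronger binding.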

SMILES	Percent Control (GRK1) [%]	Percent Control (GRK2) [%]	Percent Control (GRK3) [%]	Percent Control (GRK4) [%]	Percent Control (GRK7) [%]	Percent Control (GSK3A) [%]	Percent Control (GSK3B) [%]	Percent Control (HASPIN) [%]	Percent Control (HCK) [%]	Percent Control (HIPK1) [%]	Percent Control (HIPK2) [%]	Percent Control (HIPK3) [%]	Percent Control (HIPK4) [%]	Percent Control (HPK1) [%]	Percent Control (HUNK) [%]	Percent Control (ICK) [%]	Percent Control (IGF1R) [%]	Percent Control (IKK-alpha) [%]	Percent Control (IKK-beta) [%]	Percent Control (IKK-epsilon) [%]
C[C@@H](Oc1cc(-n2cnc3ccc(OC4CCN(C)CC4)cc32)sc1C(N)=O)c1ccccc1Cl [GSK579289A]	75	86	78	37	85	98	100	55	91	61	81	76	15	58	73	96	69	99	100	76
Nc1ncnc2occ(-c3ccc(NC(=O)Nc4cc(C(F)(F)F)ccc4F)cc3)c12 [GW770249X]	100	100	98	100	100	23	100	100	74	51	73	29	0	16	97	100	100	18	75	69
COc1ccc2cc(-c3c(-c4ccncc4)nc(-c4ccc(S(C)(=O)=O)cc4C)n3C)ccc2c1 [SB-633825]	70	81	63	100	94	100	100	94	72	77	82	70	63	85	100	69	79	57	66	82
C/C(Nc1ccc(S(N)(=O)=O)cc1)=C1/C(=O)Nc2ccccc21 [GW335962X]	85	98	100	100	97	90	97	33	79	79	93	97	84	100	100	92	95	92	100	63
COc1cc(C=NNc2ncnc3c2cnn3-c2ccccc2)ccc1O [GW513184X]	100	100	100	28	84	7.7	87	100	78	43	91	75	67	100	58	91	100	100	100	100
Cl.O=C(Nc1ccc(Oc2ccc3[nH]c(NC(=O)c4ccco4)nc3c2)cc1)Nc1cc(C(F)(F)F)ccc1F [GW683134A]	100	100	100	100	100	100	88	100	41	100	100	100	16	44	63	100	100	24	88	100
CN1CCN(C(=O)c2ccc(NC(=O)Nc3ccc(N(C)c4ccnc(Nc5ccc(CS(C)(=O)=O)cc5)n4)cc3)cc2)CC1.Cl [GW830263A]	100	100	97	4.5	100	100	95	92	100	72	77	71	74	2.6	35	44	100	90	70	38
Cl.c1ccc(Cc2nc3ccc(Nc4ncnc5ccccc45)cc3[nH]2)cc1 [GR269666A]	100	100	100	91	100	100	99	88	100	100	100	100	100	98	100	100	100	100	100	100
CCn1c(-c2nonc2N)nc2c(C#CC(C)(C)O)nc(OCCNC)cc21.Cl [GSK949675]	77	100	100	100	69	18	55	100	100	42	75	47	100	100	89	100	100	91	98	73
NS(=O)(=O)c1ccc(Nc2ncc(-c3ccccc3)o2)cc1 [GW572399X]	100	100	100	100	100	99	83	100	100	100	72	75	100	100	92	89	100	90	100	78
CC1=C(C(=O)Nc2ccc3[nH]ncc3c2)C(c2ccc3ccccc3c2)CC(=O)N1 (centres unmarked) [GSK270822A]	78	38	17	100	100	100	100	96	68	87	76	79	100	87	91	84	85	69	72	87
CCS(=O)(=O)c1ccc(OC)c(Nc2ncc(-c3cccc(OC)c3)o2)c1 [GW580509X]	100	100	100	100	100	91	85	83	49	42	56	45	18	88	100	100	100	100	100	100
COc1cc(/C=N/Nc2ncnc3[nH]ncc23)ccc1O [GW578748X]	83	100	78	100	100	34	78	0.2	64	24	19	16	85	80	100	75	100	14	33	81
O=C1Nc2ccc(C(=O)c3ccco3)cc2C1=Cc1cc(Cl)c(O)c(Cl)c1 [GW406108X]	60	100	97	100	65	67	69	2.2	98	11	5.3	5.4	59	96	46	68	100	96	100	30
O=C(Nc1n[nH]c2nc(-c3ccc(O)cc3)c(Br)cc12)C1CC1 [SB-725317]	100	100	100	100	100	7.5	0.5	100	100	22	36	30	100	86	100	1	100	100	100	84
CCc1ccc(Oc2nccc(-c3c(-c4ccc(F)cc4)ncn3C3CCNCC3)n2)cc1 [SB-242719]	92	94	90	100	100	97	100	86	99	80	92	100	100	54	86	100	97	99	100	56
COc1cc2ncn(-c3cc(O[C@H](C)c4ccccc4Cl)c(C(N)=O)s3)c2cc1OC [GSK237701A]	100	95	97	18	99	85	97	94	64	68	84	93	99	26	100	91	97	83	92	81
Cl.O=C(Nc1ccc(Oc2ccc3[nH]c(NC(=O)c4ccccc4)nc3c2)cc1)Nc1cc(C(F)(F)F)ccc1F [GW709042A]	99	100	97	100	100	100	99	92	71	94	98	100	13	75	90	100	100	75	100	86
COc1cc2ncnc(Nc3ccc4c(cnn4Cc4ccccc4)c3)c2cc1OC.Cl [GW282449A]	100	100	100	100	100	100	100	99	21	100	100	100	100	100	92	100	100	100	100	100
